High-throughput results as filed in PubChem BioAssay.
Shown are actives, neighbours in structure and some others; about 2.8% of the full set was active somewhere.
TGFb SMAD3 inh: inhibitors of TGF-b signaling. 410,000 tested, 1.2% active. Potency, µM (titrated, usually from 46.1 µM), without a hit: at the top dose activity, negative = inhibition, usual class: inhibitors. HepG2 CAGA-GFP TGF-b/SMAD3 reporter, GFP fluorescence, 18 h; TGF-beta stimulated, 500 pg/mL final; note: potency is the fitted concentration of half-maximal effect; % is set by controls: 0 for no effect and ±100 for the full control effect; nearly all actives have a fitted effect of over 65% in size
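Read-out: total well GFP (ex488/em500-530) summed from mean per-cell fluorescence. Cells: HEPG2 CAGA-GFP, 1% FBS DMEM, 18 h at 37 degrees C with 500 pg/mL final TGF-beta. Unstimulated wells served as the full-inhibition control; stimulated DMSO wells = 0%.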
HepG2 tox-1: counter-screen for TGF-b inhibitors: cytotoxicity in HepG2 cells; HepG2 CAGA-GFP viability, ATP luminescence, 18 h; Potency, µM (top dose mostly 46.1 µM), for inactives: top-dose activity change, negative = cytotoxicity, usual class: cytotoxic; 410,000 tested, 0.76% active; note: potency is the fitted concentration of half-maximal effect
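HepG2 CAGA-GFP cells (1000/well, DMEM with 1% FBS) received compound, then TGF-beta at 500 pg/mL final, and were incubated 18 hours at 37 degrees C. Viability was read by CellTiter-Glo luminescence. Media-only wells were set as complete cell-killing and DMSO as no toxicity.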
Six1-Eya2 blk: inhibitors of human Six1/Eya2 interaction. 360,000 tested, 0.56% active. AlphaScreen GST-Six1/His-Eya2 binding, biochemical; active compounds read low. activity change, % (concentration not given with the values); in the data active = activity change below about -65%; inconclusive = mostly about -30% to -63%; note: % is set by controls: 0 for no effect and ±100 for the full control effect
Target sequence (O00167 whole entry, looked up): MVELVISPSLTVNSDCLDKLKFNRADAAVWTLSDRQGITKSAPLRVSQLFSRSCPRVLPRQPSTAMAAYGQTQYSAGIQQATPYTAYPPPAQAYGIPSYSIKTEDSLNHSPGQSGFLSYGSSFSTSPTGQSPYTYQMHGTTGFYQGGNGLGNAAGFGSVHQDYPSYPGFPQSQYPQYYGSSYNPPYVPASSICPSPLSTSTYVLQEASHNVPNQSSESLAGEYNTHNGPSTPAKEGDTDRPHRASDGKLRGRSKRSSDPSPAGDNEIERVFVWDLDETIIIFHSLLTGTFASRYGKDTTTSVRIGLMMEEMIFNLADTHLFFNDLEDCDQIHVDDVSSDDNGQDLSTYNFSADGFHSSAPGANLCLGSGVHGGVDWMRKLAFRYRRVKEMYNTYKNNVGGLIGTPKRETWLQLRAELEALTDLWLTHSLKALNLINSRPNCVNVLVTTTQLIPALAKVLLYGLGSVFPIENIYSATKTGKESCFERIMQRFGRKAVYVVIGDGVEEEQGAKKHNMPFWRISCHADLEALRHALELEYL
Target sequence (Q15475 whole entry, looked up): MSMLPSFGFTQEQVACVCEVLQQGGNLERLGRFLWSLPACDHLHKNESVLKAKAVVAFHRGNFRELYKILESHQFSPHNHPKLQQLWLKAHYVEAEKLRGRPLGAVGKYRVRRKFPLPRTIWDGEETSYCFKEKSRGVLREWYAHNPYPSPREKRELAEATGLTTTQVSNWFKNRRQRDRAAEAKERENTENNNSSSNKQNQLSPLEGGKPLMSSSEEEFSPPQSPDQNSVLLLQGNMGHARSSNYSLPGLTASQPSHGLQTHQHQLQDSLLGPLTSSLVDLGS
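GST-Six1 + His-Eya2 (5X stock: 250/500 nM); Tris pH 8.0, 300 mM NaCl, 0.05% BSA, 0.02% Tween 20; GSH donor/Ni acceptor beads; 1 h 37 °C dark; AlphaScreen readout.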
ATXN viability: viability counter-screen for ATXN expression inhibitors | S2 cells (HEK-293 line with an ATXN2-luciferase reporter) viability, CellTiter-Fluor protease fluorescence, 24 h | AID 651635 | 400,000 tested, 0.49% active | Potency, µM (top dose mostly 56.7 µM), hits mostly cytotoxic; note: potency is the fitted concentration of half-maximal effect; nearly all actives have a fitted effect of over 40% in size
CtBP-E1A inh: CtBP/E1A binding inhibition. AlphaScreen GST-E1A/His-CtBP binding, 1536-well; active compounds read low. activity change, % (test concentration not listed). 340,000 tested, 0.49% active; in the data active = activity change below about -65%; inconclusive = mostly about -30% to -63%; note: % is set by controls: 0 for no effect and ±100 for the full control effect
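GST-E1A and His-tagged CtBP (125 nM each as 5X stock) were preincubated with pin-transferred compound for 2 h at 37 °C in the dark, then glutathione donor and nickel acceptor beads were added for 1 h before AlphaScreen reading.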
ATXN2 expr inh: inhibitors of ATXN2 expression | HEK-293 ATXN2-luciferase reporter, luminescence, 24 h | Potency, µM (top dose mostly 57 µM), for inactives: at the highest dose activity change, negative = inhibition, actives largely listed as inhibitors | 360,000 tested, 0.72% active | AID 1745845; note: potency is the fitted concentration of half-maximal effect; % is set by controls: 0 for no effect and ±100 for the full control effect; nearly all actives have a fitted effect of over 55% in size
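ATXN2-luciferase reporter cells (luciferase flanked by upstream and downstream ATXN2 gene portions) were treated 24 h at 37 °C with compounds at up to 57 uM. SteadyGlo luminescence gave expression; GF-AFC fluorescence gave viability.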
TGFb CAGA inh: TGF-b pathway inhibition, cherry-pick retest; AID 720534; HepG2 CAGA-GFP TGF-b reporter, GFP fluorescence, 18 h; cells stimulated with TGF-beta, 500 pg/mL; shares compounds with TGFb SMAD3 inh; Potency, µM (series often up to 46.1 µM), without a hit: at the top dose activity, negative = inhibition, actives largely listed as inhibitors; 1,600 tested, 63% active; note: potency is the fitted concentration of half-maximal effect; % is set by controls: 0 for no effect and ±100 for the full control effect; nearly all actives have a fitted effect of over 65% in size
HepG2 tox-2: counter-screen for TGF-b inhibitors: cytotoxicity in HepG2 cells | shares compounds with TGFb SMAD3 inh | 1,600 tested, 27% active | AID 720535 | Potency, µM (series often up to 46.1 µM), without a hit: top-dose activity, negative = cytotoxicity, usual class: inhibitors | HepG2 CAGA-GFP viability, ATP luminescence, 18 h; cells stimulated with TGF-beta, 500 pg/mL; note: potency is the fitted concentration of half-maximal effect; % is set by controls: 0 for no effect and ±100 for the full control effect; nearly all actives have a fitted effect of over 70% in size
TGFb CCL64 inh: TGF-b inhibition, CCL64 orthogonal assay | shares compounds with TGFb SMAD3 inh | CCL64 CAGA-GFP reporter, TGF-b stimulated, GFP fluorescence, 18 h | Potency, µM (series often up to 46.1 µM), for the others: at the highest dose activity, negative = inhibition, hits mostly inhibitors | 1,600 tested, 41% active | AID 720536; note: potency is the fitted concentration of half-maximal effect; nearly all actives have a fitted effect of over 65% in size
TGFb COP inh: validation of TGF-b inhibitors in HepG2 COP promoter reporter; shares compounds with TGFb SMAD3 inh; HepG2 COP-GFP TGF-b reporter, GFP fluorescence, 18 h; cells stimulated by added recombinant TGF-beta; Potency, µM (highest dose often 46.1 µM), for inactives: at the top dose activity, negative = inhibition, actives largely listed as inhibitors; 1,600 tested, 3% active; note: potency is the fitted concentration of half-maximal effect; nearly all actives have a fitted effect of over 70% in size
Numbers without * were called inactive; i = inactive; ? = inconclusive; · = no result shown. Unless noted, calls come from the whole dose curve; as a rule, active = well fitted curve in the direction sought with a large enough effect; inconclusive = small, poorly fitted or top-dose-only effect, or another doubt; inactive = no such curve, though single readings can be large; an effect the other way counts as inactive or inconclusive.

SMILES	TGFb SMAD3 inh	HepG2 tox-1	Six1-Eya2 blk	ATXN viability	CtBP-E1A inh	ATXN2 expr inh	TGFb CAGA inh	HepG2 tox-2	TGFb CCL64 inh	TGFb COP inh
COc1ccc(CC2=C(O)c3ccccc3C(=O)C2=O)cc1	-12%	-2%	-4	i	-6	-7%	·	·	·	·
O=C(C1=C[C@H](C2CCCCC2)C[C@H](OCc2ccc(CO)cc2)O1)N1CCN(Cc2ccc3c(c2)OCO3)CC1	?	-11%	-14	?	-16	?	·	·	·	·
Cc1cn2c(=O)cc(COC(=O)c3ccccc3F)nc2s1	-17%	0%	·	i	·	14%	·	·	·	·
CCNC(=O)/C(C#N)=C/c1c(N(Cc2ccccc2)Cc2ccccc2)nc2ccccn2c1=O	?	-32%	-21	i	-2	1%	·	·	·	·
O=S(Cc1ccc(Br)cc1)Cc1nnc(SCc2c(F)cccc2Cl)n1-c1ccccc1 (stereo not drawn)	?	-13%	-5	i	-2	-9%	12µM*	?	15µM*	40%
Cc1ccc2c(c1)-c1c(ssc1=S)C(C)(C)N2C(=O)CSc1nncn1C	-27%	-28%	?	i	?	-13%	·	·	·	·
Cc1ccccc1C(=O)N1CCN(c2ccc(NC(=O)CSc3ccc(Cl)cc3)cc2)CC1	4.5µM*	-4%	-18	i	-19	?	4.1µM*	?	?	14%
CC(=O)Nc1cccc(-c2cc(NC=O)c3ncc(-c4cccc(C(C)=O)c4)n3c2)c1	2.8µM*	23%	-19	i	-13	-27%	6.5µM*	?	?	30%
O=C(c1ccco1)N1CCCC(c2nc(-c3ccc(S(=O)(=O)NCc4ccccc4)cc3)no2)C1 (stereo not drawn)	?	-69%	-6	?	-5	28µM*	15µM*	?	-22%	41%
CC(C)C[C@H]1CNC(=S)N1C[C@H]1CCCN1C[C@H](Cc1ccccc1)N1C[C@H](Cc2ccc(O)cc2)N(CC2CCCCCC2)C1=S	10µM*	-21%	-16	16µM*	-8	?	18µM*	?	?	35%
CCOc1ccc(-n2cc(C(=O)c3cc(Cl)ccc3O)cc(C#N)c2=O)cc1	13µM*	-22%	-2	·	-2	-27%	-81%	?	?	53%
C/C(=N\NC(=O)c1cc(C2CC2)nc2ccccc12)c1ccc(O)cc1O	?	-17%	-9	?	-20	2.5µM*	·	·	·	·
Oc1c(C(c2ccccc2Cl)N2CCCC2)ccc2cccnc12 (stereo not drawn)	0.45µM*	-64%	?	i	·	·	?	?	?	-20%
COc1cccc2c1C(=O)c1c(O)c3c(c(O)c1C2=O)C[C@@](O)(C(=O)CO)C[C@@H]3OC1CC(N)C(O)C(C)O1 (stereo partly drawn)	5.6µM*	14%	-26	12µM*	?	?	2.6µM*	1.3µM*	3.3µM*	15%
CCOc1ccc(CNC(=O)C2CCN(c3nnc(C)c4c(C)n(-c5ccc(C)cc5)nc34)CC2)cc1	?	-107%	-6	?	·	·	·	·	·	·
CCCc1nn2c(=O)cc(COC(=O)c3cccc(NC(=O)COc4ccccc4C)c3)nc2s1	-2%	6%	·	·	·	·	·	·	·	·
COc1ccc(NC(=O)c2noc3c2CCC3)cc1	2%	-37%	-10	i	5	-16%	·	·	·	·
CC(=O)Nc1ccccc1NC(=O)CN(C)S(=O)(=O)c1ccc(C)cc1	0%	-5%	10	i	1	-1%	·	·	·	·
CC1CCN(C(=O)c2[nH]cnc2C(=O)NCc2ccc(CNC(=O)OC(C)(C)C)cc2)CC1	?	-7%	-3	i	6	-4%	?	6%	0%	-6%
Fc1ccc(NCc2ccccc2-c2nnc(-c3ccccc3Cl)o2)cc1Cl	-19%	-3%	·	i	·	19%	·	·	·	·
CSc1ccc(C(=O)N2CCc3c(cnc(C)c3CNC(=O)c3cncs3)C2)cc1	·	·	·	i	·	·	·	·	·	·
CCC(C)Oc1cc(-c2ccnc(Nc3cccc(Cl)c3)n2)ccn1 (stereo not drawn)	7.1µM*	2%	15	i	26	?	5.8µM*	?	6.5µM*	42%
COc1ccc(NC(=S)N(CCCN2CCCC2)Cc2cccn2Cc2ccc(Cl)cc2)cc1Cl	3.2µM*	6.3µM*	?	·	·	·	?	?	?	-1%
CC1=C(C(=O)N(C(C)C)C(C)C)CC(CC(=O)NC(c2ccccc2)c2ccccc2)C(=O)N1Cc1ccc(C(C)(C)C)cc1 (stereo not drawn)	18µM*	2%	-7	i	1	?	9.2µM*	-27%	?	9%
COc1cc2nc(N(C)C)c(CNCc3cccc4ccccc34)cc2c(OC)c1OC	·	·	·	i	·	·	·	·	·	·
Cc1cccc(CCN2C(Nc3ccccc3)=NC[C@@H]2CC(C)C)c1	6.3µM*	1%	-22	?	2	?	5.2µM*	?	?	87%
